{"source": "PubChem BioAssay (NCATS)", "note": "Results filed as inconclusive are left out. A call without a number means that no potency is given here. Activity calls are given as the source filed them. Calls follow the shape of the dose curve; as a rule, active = well fitted inhibition curve with a large enough effect; inconclusive = small, poorly fitted or top-dose-only effect; inactive = no such curve, though single readings can be large or run the other way.", "data": [{"biological_target": "Tumor susceptibility gene 101 protein (Homo sapiens) (UniProt Q99816)", "sequence (Q99816 whole entry, looked up)": "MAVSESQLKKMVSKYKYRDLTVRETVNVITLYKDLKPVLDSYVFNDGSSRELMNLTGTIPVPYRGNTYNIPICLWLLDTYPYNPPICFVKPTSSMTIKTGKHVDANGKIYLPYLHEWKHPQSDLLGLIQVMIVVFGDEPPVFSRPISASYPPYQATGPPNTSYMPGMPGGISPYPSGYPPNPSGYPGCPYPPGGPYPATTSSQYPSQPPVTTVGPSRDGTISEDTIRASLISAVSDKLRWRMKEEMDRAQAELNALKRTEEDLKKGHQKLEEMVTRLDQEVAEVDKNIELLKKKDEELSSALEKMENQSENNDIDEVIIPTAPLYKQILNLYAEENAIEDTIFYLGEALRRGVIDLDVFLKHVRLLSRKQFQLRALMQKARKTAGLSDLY", "assay": "qHTS Assay for Iinhibitors of HIV-1 Budding by Blocking the Interaction of PTAP/TSG101: Hit Validation (AID 651600); also: nearly all actives have a fitted effect of over 70% in size; also: potency is read from the fitted curve at half-maximal effect", "details": "PTAP peptide/TSG101 UEV interaction, biochemical assay; series mostly up to 57.5 µM", "method_in_brief": "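Fluorescence polarization binding assay: Tsg101 binding domain (10 uM final) pre-dispensed with compounds, then FITC-labeled PTAP-motif peptide (50 nM final) added; 20 min at r.t. in HEPES pH 7.5 buffer with NaCl, Tween 20, EDTA, TCEP.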", "values": [{"molecule": "O=C1Nc2ccc(Cl)cc2C12Nc1ccccc1-c1nnc(SCc3ccccc3F)nc1O2", "note": "(stereo not given)", "Potency": "inactive"}, {"molecule": "O=C(NCc1ccccc1Br)c1cccc2c1C(=O)c1ccc(N3CCC(Cc4ccccc4)CC3)cc1S2(=O)=O", "Potency": "inactive"}, {"molecule": "COc1cc(C2C=C(c3cccs3)Nc3ncnn32)cc(OC)c1OC", "note": "(stereo not given)", "Potency": "inactive"}, {"molecule": "CC(=O)Nc1ccc(S(=O)(=O)Nc2nc3n(n2)C(c2ccccc2)C=C(c2ccc(Cl)cc2)N3)cc1", "note": "(stereo not given)", "Potency": "inactive"}, {"molecule": "CC[C@@]1(C(=O)OC)N[C@H](CN(C)C(=O)c2ccc(C)cc2)[C@@H]2C(=O)N(Cc3ccccc3)C(=O)[C@@H]21", "Potency": "inactive"}, {"molecule": "CCN(CC)CCCNc1ccc2ncn3c4ccc(O)cc4c(=O)c1c23", "Potency": "4.61 µM (active)"}, {"molecule": "C#CCn1cc(C=C2C(=O)c3ccccc3C2=O)c2ccccc21", "Potency": "inactive"}, {"molecule": "CC1=CC(=C(C#N)c2nc3ccccc3s2)C=C(C)N1c1ccc(F)cc1F", "Potency": "13 µM (active)"}, {"molecule": "Cc1ccc(OC(=O)c2ccc3nc(C)sc3c2)cc1", "Potency": "inactive"}, {"molecule": "COCCNC(=S)N/N=C/c1c2ccccc2cc2ccccc12", "Potency": "inactive"}, {"molecule": "Cc1cc[n+](-c2[nH]c(=O)sc2/C=N/N=C(\\[O-])c2ccccc2)cc1C", "Potency": "10.3 µM (active)"}, {"molecule": "CN(C)c1ccc(/C=C2\\SC(=O)N(CC(O)Cn3c4ccccc4c4ccccc43)C2=O)cc1", "note": "(stereo not given)", "Potency": "16.3 µM (active)"}, {"molecule": "Clc1ccc(C2=CC(c3ccco3)n3ncnc3N2)cc1", "note": "(stereo not given)", "Potency": "inactive"}, {"molecule": "O=C(Nc1nc2c(s1)CN(Cc1ccccc1)CC2)c1cccc(S(=O)(=O)N2CCc3ccccc32)c1", "Potency": "inactive"}, {"molecule": "O=C(NCc1cccc(F)c1)c1cccc2c1C(=O)c1ccc(N3CCCC3)cc1S2(=O)=O", "Potency": "inactive"}]}]}
